Common to all, as to details: primary human lung fibroblasts
Read-out in assay [1]: Plasminogen activator inhibitor-1 (PAI1), SERPINE1 (gene 5054)
Nature of the assay: BSK_MyoF_PAI1: BioMAP Diversity Plus: MyoF Assay for Plasminogen activator inhibitor-1 (PAI1) Biomarker Activity (AID 2284256).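 For outcome: PAI-1 protein level measured by ELISA in fibroblast cultures; PAI-1 read 24 h after compound addition.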 A digest of the protocol:
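Primary human lung fibroblasts are dosed and incubated 24 h. PAI-1 is then measured by ELISA, while parallel cultures undergo SRB staining for overt cytotoxicity. Increases over DMSO define activity.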

Read-out in assay [2]: Interleukin-8 (IL8), CXCL8 (gene 3576)
As to the kind of experiment: BSK_MyoF_IL8: BioMAP Diversity Plus: MyoF Assay for Interleukin-8 (IL8) Biomarker Activity (AID 2284261). Summed up: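 IL-8 levels were measured by ELISA in human lung fibroblasts harvested 24 h after compound addition. Responses were analysed as gain of signal over the DMSO baseline.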

Read-out in another assay: Decorin, DCN (gene 1634)
As to the kind of experiment: BSK_MyoF_Decorin: BioMAP Diversity Plus: MyoF Assay for Decorin Biomarker Activity (AID 2284265). A digest of the protocol: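 Compound is added to lung fibroblast cultures; cells incubate 24 h; decorin is then measured by ELISA; the response is analysed upward against DMSO controls.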

Read-out in assay [3]: Matrix Metallopeptidase 1 (MMP1), MMP1 (gene 4312)
Nature of the assay: BSK_MyoF_MMP1: BioMAP Diversity Plus: MyoF Assay for Matrix Metallopeptidase 1 (MMP1) Biomarker Activity (AID 2284268). A digest of the protocol:
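Lung fibroblast cultures were dosed with test chemicals and, after 24 h, MMP1 levels were measured by ELISA; responses were referenced to DMSO and analysed for increases.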

Read-out in assay [4]: TIMP metallopeptidase inhibitor 1 (TIMP1), TIMP1 (gene 7076)
As to the kind of experiment: BSK_MyoF_TIMP1: BioMAP Diversity Plus: MyoF Assay for TIMP metallopeptidase inhibitor 1 (TIMP1) Biomarker Activity (AID 2284269). Summed up:
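ELISA read-out of TIMP-1 from primary human lung fibroblast cultures 24 h after compound dosing; gain of signal relative to DMSO vehicle baseline defines activity.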

Active and inactive are the calls of the source. Rule for the calls: active = hit-call score of the fitted dose curve at least 0.9, where 1 is the maximum; inactive = score below 0.9.

On to `O=C1c2ccc(O)c(O)c2C(=O)c2c(O)ccc(O)c21`, for which the outcome in assay [1] is “inactive”; in assay [2], “inactive”; in the assay with Decorin, DCN (gene 1634), “inactive”; in assay [3], “inactive”; in assay [4] it was “inactive”.
For the compound `Clc1ccc(Nc2nnc(Cc3ccncc3)c3ccccc23)cc1`, the outcome is “inactive” in assay [1]; “inactive” in assay [2]; “inactive” in the assay with Decorin, DCN (gene 1634); “inactive” in assay [3]; “inactive” in assay [4].
As to `C=CC(=C)CC/C=C(\C)CCC=C(C)C`, the outcome in assay [1] is “inactive”; in assay [2], “inactive”; with Decorin, DCN (gene 1634), “inactive”; in assay [3] it was “inactive”; in assay [4] it was “inactive”.
One may read the AC50 as the concentration giving half of the maximal activity seen. With `O=C1OC2(c3ccccc31)c1cc(I)c(O)c(I)c1Oc1c2cc(I)c(O)c1I`, the half-maximal activity concentration (AC50) in assay [1] is 2.72 µM (active); in assay [2], 3.37 µM (active); in the assay with Decorin, DCN (gene 1634), 2.56 µM (active); in assay [3], 0.605 µM (active); in assay [4], 7.73 µM (active).
With `C=COC(=O)C(C)(C)CCCCCC`, the concentration at half-maximal activity (AC50) in assay [1] is 34 µM (active); with Decorin, DCN (gene 1634), 31.7 µM (active). Also, the result in assay [2], in assay [3] and in assay [4] was inactive.
`O=C(NCc1ncc(C(F)(F)F)cc1Cl)c1c(Cl)cccc1Cl`: the outcome in assay [1] was “inactive”; in assay [2] it was “inactive”; with Decorin, DCN (gene 1634) it was “inactive”; in assay [3], “inactive”; in assay [4] it was “inactive”.
Regarding `CCCCC(CC)C(=O)OCCOCCOCCOCCOC(=O)C(CC)CCCC` (stereo not given), the outcome was “inactive” in assay [1]; “inactive” in assay [2]; “inactive” in the assay with Decorin, DCN (gene 1634); “inactive” in assay [3]; “inactive” in assay [4].
As to `Oc1cc2ccccc2cc1O`, the outcome was “inactive” in assay [1]; “inactive” in assay [2]; “inactive” with Decorin, DCN (gene 1634); “inactive” in assay [3]; “inactive” in assay [4].
`CC[N+](CC)(CC)Cc1ccccc1`: the outcome in assay [1] was “inactive”; in assay [2] it was “inactive”; in the assay with Decorin, DCN (gene 1634) it was “inactive”; in assay [3] it was “inactive”; in assay [4], “inactive”.
For `C=CC(C)(CCC=C(C)C)OC(C)=O` (stereo not given), the outcome in assay [1] was “inactive”; in assay [2] it was “inactive”; with Decorin, DCN (gene 1634), “inactive”; in assay [3], “inactive”; in assay [4], “inactive”.
As for `CCOC(=O)CN[C@@H](C(=O)N1CC[C@H]1C(=O)NCc1ccc(/C(N)=N/O)cc1)C1CCCCC1`, the outcome in assay [1] is “inactive”; in assay [2], “inactive”; with Decorin, DCN (gene 1634), “inactive”; in assay [3], “inactive”; in assay [4] it was “inactive”.
Turning to `CN(C)c1ccc(C(=C2C=CC(=[N+](C)C)C=C2)c2ccccc2)cc1`, the concentration at half-maximal activity (AC50) in assay [1] is 0.675 µM (active); in assay [2], 2.76 µM (active); in assay [4], 0.697 µM (active). Moreover, the outcome is “inactive” with Decorin, DCN (gene 1634) and “inactive” in assay [3].
Consider `CCCCCCCCCCCCCCCCCC[N+](C)(C)Cc1ccccc1`, for which the half-maximal activity concentration (AC50) in assay [1] is 2.91 µM (active); in assay [2], 5.06 µM (active); with Decorin, DCN (gene 1634), 10 µM (active); in assay [4], 4.88 µM (active). For the same compound, the outcome in assay [3] was inactive.
Turning to `CC(C)(C)c1ccc(O)c(O)c1`, the concentration at half-maximal activity (AC50) in assay [1] was 33.3 µM (active); in assay [4] it was 31.2 µM (active). Besides, the outcome in assay [2] was “inactive”; with Decorin, DCN (gene 1634), “inactive”; in assay [3], “inactive”.
In the case of `Cc1ccc(C(=O)c2ccccc2)cc1`, the outcome was “inactive” in assay [1]; “inactive” in assay [2]; “inactive” with Decorin, DCN (gene 1634); “inactive” in assay [4]. Besides, in assay [3], the AC50 was 38.7 µM (active).
Consider `O=C(NO)c1ccccc1`, for which the outcome in assay [1] is “inactive”; in assay [2], “inactive”; with Decorin, DCN (gene 1634), “inactive”; in assay [3] it was “inactive”; in assay [4], “inactive”.
Take `C[C@]12CC[C@@H]3c4ccc(O)cc4CC[C@H]3[C@@H]1C[C@@H](O)[C@@H]2O`: the outcome was “inactive” in assay [1]; “inactive” in assay [2]; “inactive” with Decorin, DCN (gene 1634); “inactive” in assay [3]; “inactive” in assay [4].
For the compound `CC1=NN(c2ccccc2)C(=O)C1`, the outcome was “inactive” in assay [1]; “inactive” in assay [2]; “inactive” in the assay with Decorin, DCN (gene 1634); “inactive” in assay [3]; “inactive” in assay [4].

For the origin of these results see PubChem BioAssay (EPA / NIEHS).
